Results on eight compounds are retold here after PubChem BioAssay (NCI).

What all share (assay): NCI-60 one-dose screen, 48 h (100 = growth as untreated, 0 = no growth, -100 = all killed)
Details in all cases: 10 µM unless noted

For experiment [1], the system named is SR leukemia.
For experiment [2], the system named is RPMI-8226 leukemia.
In experiment [3] the test system is OVCAR-8 ovarian.
In experiment [4] the test system is OVCAR-5 ovarian.
Experiment [5] has as its system OVCAR-4 ovarian.
Experiment [6] deals with SK-OV-3 ovarian.
The test system of experiment [7] is IGROV1 ovarian.
Experiment [8] concerns OVCAR-3 ovarian.
Experiment [9] relates to HS 578T breast.
The test system of experiment [10] is NCI/ADR-RES ovarian.
In experiment [11] the test system is T-47D breast.
In experiment [12] the test system is BT-549 breast.
For experiment [13], the system named is SW-620 colon.
The test system of experiment [14] is MCF7 breast.
Experiment [15] concerns HCT-116 colon.
The test system of experiment [16] is HCC-2998 colon.
Experiment [17] concerns KM12 colon.
Experiment [18] concerns MDA-MB-468 breast.

The panel holds about 83,000 compounds, 20% with a hit somewhere; the sample as a whole holds those more often.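 Cell lines were cultured in 96-well plates, exposed to a single compound concentration, and assessed for percent growth 48 hours later.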 Unmarked numbers belong to inactive results. Active and inactive are the calls of the source. How the source made its calls: active means growth percent below 10; inactive means the rest.

Consider `CN(C)c1nc(NCCNS(=O)(=O)c2ccc(C3=Nc4c(N)nc(N)nc4NC(c4ccc(C(F)(F)F)cc4)C3)cc2)nc(N2CCOCC2)n1` (centres undefined), for which the growth in [1] was 3.12% (active); in experiment [2] it was 34.8%; in experiment [3], 43.2%; in experiment [4], 78%; in experiment [5] it was 58%; in [6], 55.8%. Further, the growth in experiment [7] was 45.7%; in experiment [8] it was 58.2%; in experiment [9], 40.7%; in [10], 91.8%; in experiment [11] it was 24.7%; in experiment [12], 1.02% (active). For the same compound, the growth in [13] is 54.7%; in experiment [14], 21.8%; in experiment [15], 17.1%; in experiment [16] it was 27.3%; in [17] it was 47.8%; in experiment [18], 5.66% (active).
In the case of `N#Cc1c(NC(=O)N2CCOCC2)n(-c2ccc(OC(F)(F)F)cc2)c2cc(F)ccc12`, the growth in experiment [1] was 80%; in experiment [2], 57.9%; in experiment [3], 99.1%; in experiment [4] it was 88.2%; in experiment [5] it was 87%; in [6], 120%. Moreover, the growth in experiment [7] was 105%; in [8] it was 111%; in experiment [9] it was 102%; in [10] it was 80.5%; in experiment [11], 77.4%; in experiment [12], 139%. Also, the growth is 110% in [13]; 89% in experiment [14]; 80.5% in experiment [15]; 110% in experiment [16]; 92.5% in experiment [17]; 89.1% in experiment [18].
On to `COc1ccc(NC2=C(I)C(=O)C(C)=C(C)C2=O)cc1`, for which the growth in experiment [1] was 12.3%; in [2] it was 2.98% (active); in [3], -19.2% (active); in [4], 53.9%; in experiment [5] it was -84.6% (active); in experiment [6], 91.8%. In addition, the growth in experiment [7] is 15.3%; in experiment [8], -17.1% (active); in experiment [9], 85.6%; in [10], -20% (active); in [11] it was -21.1% (active); in [12] it was 81.4%. Also, the growth was 62.1% in [13]; -8.31% (active) in experiment [14]; -3.05% (active) in [15]; 118% in experiment [16]; 19.1% in [17]; -42.3% (active) in experiment [18].
`OC1CCC(Cn2c(C(F)(F)F)cc3c(Cl)ncnc32)CC1` (centres undefined): the growth is -58.9% (active) in [1]; 84.9% in [2]; -4.04% (active) in experiment [3]; 94.6% in experiment [4]; -19.9% (active) in [5]; 57.7% in [6]. Moreover, the growth was -85.7% (active) in experiment [7]; -25.1% (active) in [8]; -35.7% (active) in experiment [9]; 51.8% in experiment [10]; 82% in experiment [11]; -37.7% (active) in experiment [12]. In addition, the growth was 38.8% in experiment [13]; 91% in experiment [14]; 1.57% (active) in experiment [15]; -94% (active) in experiment [16]; 86.5% in experiment [17]; 9.1% (active) in [18].
`COc1c2c(cc3c1C(CCc1ccccc1)N(C)CC3)OCO2` (centres undefined): the growth in experiment [1] is -9.93% (active); in experiment [2], -15.5% (active); in [3], 16.9%; in experiment [4] it was 16.2%; in experiment [5], 29.2%; in experiment [6], -6.7% (active). Moreover, the growth in [7] is -4.07% (active); in experiment [8], 3.16% (active); in [9], 11%; in [10], 1.62% (active); in [11], -22.3% (active); in experiment [12], -28.8% (active). In addition, the growth in experiment [13] is 1.49% (active); in experiment [14], -34.4% (active); in [15], 3.07% (active); in experiment [16] it was -31.5% (active); in experiment [17], -28.3% (active); in experiment [18], -61.8% (active).
`COc1ccccc1NC(=O)N/N=C/c1c[nH]c2ccccc12`: the growth in experiment [1] was 14.6%; in [2] it was 13.5%; in [3] it was 19.3%; in experiment [4], 34.4%; in [5], 61.2%; in experiment [6], 26.2%. Moreover, the growth in experiment [7] is 38.7%; in experiment [8] it was -32.1% (active); in experiment [9] it was 23.8%; in experiment [10], -9.65% (active); in experiment [11], 36.2%; in [12] it was 15.5%. Moreover, the growth in [13] was 35.9%; in experiment [14], 6.55% (active); in [15] it was 10.4%; in [16], 6.44% (active); in [17] it was 3.61% (active); in experiment [18] it was -6.01% (active).
As for `CCOC(=O)/C(F)=C/C1CC1C(c1ccccc1)c1ccccc1` (centres undefined), the growth was 63.3% in experiment [1]; 69.5% in [2]; 105% in [3]; 102% in experiment [4]; 87.3% in [5]; 148% in experiment [6]. For the same compound, the growth in experiment [7] was 90.8%; in [8] it was 103%; in experiment [9], 81.3%; in experiment [10] it was 89.4%; in experiment [11] it was 70.7%; in experiment [12], 117%. In addition, the growth was 75.1% in experiment [13]; 80.7% in experiment [14]; 62% in experiment [15]; 102% in experiment [16]; 83.5% in [17]; 36.2% in experiment [18].
For `COc1cc(/C=C/C(=O)c2cnn(-c3cc(=O)[nH]c4ccc(C)cc34)c2C)cc(OC)c1OC`, the growth was -8.63% (active) in experiment [1]; -40.2% (active) in experiment [2]; 11.5% in experiment [3]; -37.3% (active) in experiment [4]; 39.3% in experiment [5]; 24.7% in experiment [6]. Also, the growth in [7] was -1.52% (active); in experiment [8] it was -50.1% (active); in experiment [9] it was 52.5%; in experiment [10], -11.1% (active); in experiment [11], 1.32% (active); in [12], -57.2% (active). Further, the growth in experiment [13] was -57.6% (active); in experiment [14], -15.7% (active); in experiment [15], -77.3% (active); in [16], -99% (active); in [17], -41.8% (active); in experiment [18], -77.3% (active).
